The list is not random: actives were taken first. Their share in the collection is about 1.2%.
PI5P4K alpha inh: qHTS for Inhibitors of phosphatidylinositol 5-phosphate 4-kinase (PI5P4K); 330,000 compounds, 1.2% hits; Phosphatidylinositol 5-phosphate 4-kinase type-2 alpha (Homo sapiens), P48426; PI5P4Kalpha enzyme, ADP-Glo luminescence, 60 min; stronger effect = lower value; max response, %; active = max response of -50% or lower; inconclusive = between -30% and -50%; inactive = -30% or higher; also: value at the top dose of about 77 µM
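Luminescence from ADP-Glo served as readout of PI5P4Kalpha activity in a qHTS format. Reaction: enzyme, substrate, compound, ATP at 5 microM final, 60 min at RT.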
GoLoco inh red: qHTS Assay for Inhibitors of RGS12 GoLoco Motif Activity (Red Fluorophore) | Gai1:RGS12 GoLoco peptide FP, rhodamine, 10 min | Guanine nucleotide-binding protein G(i) subunit alpha-1 (Homo sapiens), P63096 | 230,000 compounds, 0.44% hits | Potency, µM (top dose mostly 61.6 µM), hits mostly inhibitors; active = well fitted inhibition curve with a large enough effect, not every such curve was filed as active; inactive = no such curve, though single readings can be large or run the other way; also: nearly all actives have a fitted effect of over 30% in size
GCN5L2 inh: qHTS Assay for Inhibitors of GCN5L2; Histone acetyltransferase KAT2A (Homo sapiens), Q92830; 390,000 compounds, 0.21% hits; Potency, µM (titrated, usually from 58.9 µM), hits mostly inhibitors; GCN5L2 HAT assay, ThioGlo1 CoA-SH fluorescence
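Compounds, pin-transferred from DMSO stocks, meet 20nM GCN5L2 for 15 min before the reaction begins with H3(1-25) peptide (75uM) and acetyl-CoA (70uM). Thiol-reactive ThioGlo1 reports CoA release over 20 min at room temperature.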
PI4K2A block: qHTS for small molecular inhibitors of PI4K2A | purified PI4K2A, ADP-Glo luminescence, 1 h; stronger effect = lower value | activity change, negative = inhibition, % at 76.9 µM | 420,000 compounds, 0.13% hits | Phosphatidylinositol 4-kinase type 2-alpha (Homo sapiens), Q9BTU6; in the data active = activity change below about -50%; inconclusive = mostly about -30% to -49%
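ADP-Glo luminescence measured ADP generated by PI4K2A enzyme (4 ug/mL before mixing) with 1.2 mM PI substrate (pre-mix) and 300 microM ATP (pre-mix). Tris pH7.5 buffer with MgCl2, Triton X-100; 1 h reaction at ambient temperature.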
Pin1 inhibitor: qHTS Assay to Find Inhibitors of Pin1; Peptidyl-prolyl cis-trans isomerase NIMA-interacting 1 (Homo sapiens), Q13526; Pin1 FP peptide displacement, HiFluor488, 10 min; Potency, µM (top dose mostly 115 µM), hits mostly inhibitors; 390,000 compounds, 0.009% hits; AID 504891, 2011; active = well fitted inhibition curve with a large enough effect in the polarisation, with a control signal flat, not every such curve was filed as active; inconclusive = small, poorly fitted or top-dose-only effect, or effect the other way, or a change in a side signal; inactive = no such curve, though single readings can be large or run the other way; the % refers to the polarisation
Target sequence (Q13526 whole entry, looked up): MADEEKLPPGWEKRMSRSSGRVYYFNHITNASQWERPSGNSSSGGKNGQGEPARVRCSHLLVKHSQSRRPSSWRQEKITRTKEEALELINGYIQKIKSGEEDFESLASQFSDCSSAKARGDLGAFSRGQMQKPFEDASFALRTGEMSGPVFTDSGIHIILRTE
PGK inhibitor: qHTS Assay to Find Inhibitors of Phosphoglycerate Kinase; Phosphoglycerate kinase, glycosomal (Trypanosoma brucei brucei), P07378; PGK/GAPDH coupled, Kinase-Glo luminescence, 60 min; Potency, µM (doses to about 57.5 µM), hits mostly inhibitors; 380,000 compounds, 0.043% hits; AID 602233, 2012; also: nearly all actives have a fitted effect of over 60% in size
Target sequence (P07378 whole entry, looked up): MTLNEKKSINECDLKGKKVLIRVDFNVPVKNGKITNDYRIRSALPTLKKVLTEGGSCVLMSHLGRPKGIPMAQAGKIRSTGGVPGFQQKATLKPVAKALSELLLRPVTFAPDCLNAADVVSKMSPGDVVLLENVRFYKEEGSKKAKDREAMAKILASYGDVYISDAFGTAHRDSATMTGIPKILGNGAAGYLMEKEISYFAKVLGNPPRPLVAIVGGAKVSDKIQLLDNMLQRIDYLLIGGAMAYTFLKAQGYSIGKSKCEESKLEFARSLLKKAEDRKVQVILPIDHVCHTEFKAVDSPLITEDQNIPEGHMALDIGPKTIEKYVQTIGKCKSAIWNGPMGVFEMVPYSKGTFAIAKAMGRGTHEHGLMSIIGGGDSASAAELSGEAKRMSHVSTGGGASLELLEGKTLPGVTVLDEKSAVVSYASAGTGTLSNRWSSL
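Recombinant glycosomal PGK reaction used 1,3-bisphosphoglycerate generated in-well by GAPDH (100nM final) in 100mM TEA pH 7.6, 5mM MgCl2, 0.01% Tween-20. After 60 minutes at room temperature, ATP was read by Kinase-Glo Plus luminescence end-point.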
A number is an active result. Unless noted, calls follow the shape of the dose curve; as a rule, active = well fitted curve in the direction sought with a large enough effect; inconclusive = small, poorly fitted or top-dose-only effect, or another doubt; inactive = no such curve, though single readings can be large; an effect the other way counts as inactive or inconclusive.

For O=C(/C=C\c1ccco1)c1ccc(NC(=O)c2ccco2)cc1 the results were PI5P4K alpha inh -56, GoLoco inh red inactive, GCN5L2 inh inactive, PI4K2A block inactive, Pin1 inhibitor inconclusive and PGK inhibitor inactive.
Nc1nc(N2CCN(C(=O)c3ccco3)CC2)nc2ccc(Br)cc12 was read as PI5P4K alpha inh inactive, GoLoco inh red inactive, GCN5L2 inh inactive, PI4K2A block inactive, Pin1 inhibitor inconclusive and PGK inhibitor 8.9µM.
Screening Oc1c(Cl)cc(Cl)cc1Sc1cc(Cl)cc(Cl)c1O returned GoLoco inh red inactive, GCN5L2 inh inconclusive and PI4K2A block inactive.
`O=C1NN(c2ccc(Cl)c(Cl)c2)C(=O)/C1=C/c1cccc(OC(=O)c2cccs2)c1` gave GoLoco inh red inactive and GCN5L2 inh 35µM.
O=C(C1=NN(c2ccccc2)C2C(=O)N(c3ccc(Cl)cc3)C(=O)C12)c1ccccc1 (stereo unspecified) was read as PI5P4K alpha inh inactive, GoLoco inh red inactive, GCN5L2 inh inactive, PI4K2A block inactive, Pin1 inhibitor inconclusive and PGK inhibitor inactive.
O=[N+]([O-])c1ccc2c(c1)/C(=N\O)c1ccccc1-2 was read as PI5P4K alpha inh inactive, GoLoco inh red inactive, GCN5L2 inh inactive, PI4K2A block inactive, Pin1 inhibitor inactive and PGK inhibitor inactive.
Screening COc1ccc(/C=N/NC(=O)c2cc(O)c(O)c(O)c2)cc1Cn1cc([N+](=O)[O-])cn1 returned PI5P4K alpha inh -59, GoLoco inh red inactive, GCN5L2 inh inactive, PI4K2A block inactive, Pin1 inhibitor inconclusive and PGK inhibitor inconclusive.
Cc1cc(-c2ccc(S(=O)(=O)NCc3ccc(Cl)cc3)cc2)on1 was read as PI5P4K alpha inh inactive, PI4K2A block inactive and PGK inhibitor inactive.
Screening O=C(O)C1CSC(c2ccco2)N1 (stereo unspecified) returned PI5P4K alpha inh -80, GoLoco inh red inactive, GCN5L2 inh inconclusive, PI4K2A block inactive and PGK inhibitor inconclusive.
Screening CCOC(=O)c1c(N2C(=O)Nc3ccccc3N2O)n[nH]c1-c1cccc(Cl)c1 returned PI5P4K alpha inh -66, GoLoco inh red inactive, GCN5L2 inh inactive, PI4K2A block inactive, Pin1 inhibitor inactive and PGK inhibitor inactive.
`Cc1ccccc1-n1nc2c(c1NC(=O)c1cccs1)CS(=O)(=O)C2` gave PI5P4K alpha inh inactive, GCN5L2 inh inactive, PI4K2A block inactive, Pin1 inhibitor inactive and PGK inhibitor inactive.
For Nc1c(S(=O)(=O)O)cc(Nc2ccc(Nc3nc(Cl)nc(Nc4ccc(S(=O)(=O)O)cc4)n3)c(S(=O)(=O)O)c2)c2c1C(=O)c1ccccc1C2=O the results were GoLoco inh red inactive, GCN5L2 inh 20µM and PI4K2A block inconclusive.
COc1ccc2c(C)c(CC(=O)N3CCN(C(=O)C4COc5ccccc5O4)CC3)c(=O)oc2c1 (stereo unspecified) was read as PI5P4K alpha inh inactive, GCN5L2 inh inactive, PI4K2A block inactive, Pin1 inhibitor inactive and PGK inhibitor inactive.
For CCN(CC)S(=O)(=O)c1cccc(C(=O)N/N=C/c2ccc(O)c(O)c2O)c1 the results were PI5P4K alpha inh -70, GoLoco inh red inactive, GCN5L2 inh inactive, PI4K2A block inactive, Pin1 inhibitor inconclusive and PGK inhibitor inactive.
O=C1OCCN1C(=O)[C@H]1[C@H](c2ccccc2)C(c2cccc(Cl)c2)=NN1c1ccc(Br)cc1 was read as PI5P4K alpha inh inactive, GoLoco inh red inactive, GCN5L2 inh 22µM, PI4K2A block inactive, Pin1 inhibitor inactive and PGK inhibitor inactive.
NC1=Nc2cccc3cccc1c23 was read as PI5P4K alpha inh inactive, GoLoco inh red 20µM, GCN5L2 inh inactive, PI4K2A block inactive, Pin1 inhibitor inactive and PGK inhibitor inactive.
`N#Cc1c(-n2cccc2)cccc1-n1cccc1` gave GCN5L2 inh inactive, PI4K2A block inactive, Pin1 inhibitor inactive and PGK inhibitor inactive.
Screening COc1ccc(-c2nc(CNS(=O)(=O)c3cccc(F)c3)cs2)cc1 returned GCN5L2 inh inactive, PI4K2A block inactive and Pin1 inhibitor inactive.
O=c1oc(-c2ccccc2)nc2ccsc12 was read as PI5P4K alpha inh inactive, GoLoco inh red inactive, GCN5L2 inh inactive, PI4K2A block inactive, Pin1 inhibitor inactive and PGK inhibitor inactive.
Cc1cc(-c2ccc(N=Nc3ccc4c(S(=O)(=O)O)cc(S(=O)(=O)O)c(N)c4c3O)c(C)c2)ccc1N=Nc1ccc2c(S(=O)(=O)O)cc(S(=O)(=O)O)c(N)c2c1O was read as GoLoco inh red inactive and GCN5L2 inh 3.2µM.
For CCN(CC)CCCNC(=O)/C=C/C(=O)O the results were PI5P4K alpha inh inactive, GoLoco inh red inactive, GCN5L2 inh inactive, PI4K2A block inactive, Pin1 inhibitor inactive and PGK inhibitor inactive.
`Cn1c2c(c(=O)n1-c1ccccc1)CSCC2` gave PI5P4K alpha inh inactive, PI4K2A block inactive, Pin1 inhibitor inactive and PGK inhibitor inactive.
`COc1ccc2[nH]c(C(=O)O)c(CCN3C(=O)c4ccc(C(=O)O)cc4C3=O)c2c1` gave PI5P4K alpha inh -60, GCN5L2 inh inactive, PI4K2A block inactive, Pin1 inhibitor inactive and PGK inhibitor inactive.
`CNC(=S)N/N=C(\C)c1ccc2c(c1)OCO2` gave PI5P4K alpha inh -65, GoLoco inh red inactive, GCN5L2 inh inactive, PI4K2A block inactive, Pin1 inhibitor inactive and PGK inhibitor inactive.
`O=C1NC[C@@H](Cc2ccc(O)cc2)N(CCc2cc(C(F)(F)F)cc(C(F)(F)F)c2)C1=O` gave PI5P4K alpha inh -68 and PI4K2A block inactive.
For O=C(COc1cccnc1[N+](=O)[O-])Nc1c(Cl)cccc1Cl the results were PI5P4K alpha inh inactive, GCN5L2 inh inactive, PI4K2A block inactive, Pin1 inhibitor inactive and PGK inhibitor inactive.
For CC(C)Nc1nc(NCCOc2ccccc2Cl)c2sc(-c3ccccc3)cc2n1 the results were PI4K2A block inactive.
For COc1cccc(/C=C2\Oc3ccc(O)cc3C2=O)c1O the results were PI5P4K alpha inh inactive, GCN5L2 inh inactive, PI4K2A block -61, Pin1 inhibitor inconclusive and PGK inhibitor inactive.
